Values joined by “and” are separate entries in the source; they are usually repeats but may differ in a detail not shown here. Identical values can stand only once. About 83,000 compounds went through this panel and 20% of them were active in at least one assay; those are over-represented in the sample as a whole.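 Percent growth is the endpoint: 0 to 100 indicates growth inhibition (40 means 60% inhibition), 0 means no net growth, and negative values indicate cell death.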 Active and inactive are the calls of the source. Rule for the calls: active = growth percent below 10; inactive = the rest.
Each compound was assayed on MDA-MB-468 breast (assay: NCI-60 one-dose screen, 48 h (100 = growth as untreated, 0 = no growth, -100 = all killed)). Conditions: 10 µM unless noted.

| SMILES | growth |
| --- | --- |
| O=C(CSc1nnc(-c2cc3c([nH]c4ccccc43)c(-c3cccc(O)c3)n2)n1-c1ccccc1)c1ccccc1 | 63% (inactive) |
| C=C(C)[C@@H]1CC[C@]2(CO)CC[C@]3(C)[C@H](CC[C@@H]4[C@@]5(C)CCCNC(C)(C)[C@@H]5CC[C@]43C)[C@@H]12 | 11.7% (inactive) |
| O=[N+]([O-])c1ccc(/C=C/C2(CCl)OCCO2)cc1 | 108% (inactive) |
| COc1ccc(/C=C/C(=O)c2cc(O)ccc2O)cc1 | 71.2% (inactive) |
| CN1CCN(C)c2cncc(Br)c2C1=O | 106% (inactive) |
| CC(=O)OC[C@H]1O[C@H](OC(C)=O)[C@H](NC(=O)/C=C/CCl)[C@@H](OC(C)=O)[C@@H]1OC(C)=O | 75.3% (inactive) |
| c1ccc(C2=NN[C@H](c3cn(-c4ccccc4)nc3-c3ccccc3)C2)cc1 | 28.2% (inactive) |
| C/C(Cc1ccc(Cl)cc1)=C(\c1ccc(OCCN2CCCCCC2)cc1)c1ccc(OC(=O)Cc2ccccc2)cc1 | 69% (inactive) |
| CS(=O)(=O)OCC1NC(=O)C(COS(C)(=O)=O)NC1=O (stereo not given) | 87% (inactive) and 79.3% (inactive) |
| COc1ccc(-c2ccc(NNC(=O)c3ccc(F)cc3)nn2)cc1OC | 56.2% (inactive) |
| NS(=O)(=O)c1cccc(Nc2nc(SCC(=O)c3ccc(Cl)cc3)nc3ccccc23)c1 | 80.1% (inactive) |
| CCN(CC)CCOc1ccc(NC(=O)C(C(C)C)N2C(=O)/C(=C/c3ccc(Br)cc3)SC2=S)cc1 (stereo not given) | 63.2% (inactive) |
| Fc1ccc(Nc2ccc3c(OCCCN4CCOCC4)cccc3n2)cc1F | 46.3% (inactive) |
| NC(N)=N/N=C/c1ccc(Br)cc1 | 8.33% (active) |
| CCc1c2c(nc3ccc(OC(=O)NCc4ccc(B5OC(C)(C)C(C)(C)O5)cc4)cc13)-c1cc3c(c(=O)n1C2)COC(=O)[C@]3(O)CC | -33.9% (active) |
| N#Cc1c(-c2cccc(Cl)c2)cc(-c2cccc(F)c2)[nH]c1=O | 87.1% (inactive) |
| O=C(Nc1ccc(-n2cc(-c3ccncc3)c(-c3ccc(Cl)c(O)c3)n2)cc1)N1CCOCC1 | 112% (inactive) |
| Nc1cccc(Nc2cc(S(=O)(=O)O)c(N)c3c2C(=O)c2ccccc2C3=O)c1 | 112% (inactive) |
| CC(Nc1c(C#N)cnc2ccc(-c3cncc(-c4n[nH]c(=O)o4)c3)cc12)c1ccccc1 (stereo not given) | -41.7% (active) |
| COc1cc2ncnc(Nc3ccc(F)c(Cl)c3)c2cc1OCC(=O)N1CCCCC1 | -41.9% (active) |
| COc1cccc(NC(=O)Nc2ccc(Nc3ncnc4[nH]c(C)c(C)c34)cc2)c1 | 112% (inactive) |
| O=C1Nc2ccccc2/C1=C/c1cccs1 | -20.2% (active) |
| CCn1ccnc1C(=O)/C=C/c1ccc(CC(=O)Nc2ccc(F)cc2)cc1 | -13.8% (active) |
| COc1ccc2[nH]cc(C(c3ccc(Cl)cc3)N3CCCC3)c2c1 (stereo not given) | 84% (inactive) |
| COc1ccc(/C=N/NC(N)=S)cc1 | 82.6% (inactive) |

— PubChem BioAssay (NCI)
